Data reported in PubChem BioAssay AID720518 (National Center for Advancing Translational Sciences (NCATS), 2013).
Inconclusive results are not listed. The source made the active and inactive calls. Calls follow the shape of the full dose curve.

Test: qHTS for Inhibitors of Cell Surface uPA Generation: Wild-type Protective Antigen (WT-PrAg) Counterscreen for Cherry-picked Compounds; also: 0% is about no effect
Details: cells, WT protective antigen toxicity counterscreen; series mostly up to 115 µM; activity (protection): at the top concentration

Structure (SMILES) | activity (protection)
COc1ccc(C(=O)c2sc(Nc3ccccc3)nc2N)cc1 | 5.73% (inactive)
Cc1cc(N2C(=O)C(O)=C(C(=O)c3ccco3)C2c2ccc(Cl)cc2)no1 (stereo not given) | -2% (inactive)
CCOC(=O)Cc1csc(NC(=O)Nc2cccc(OC)c2)n1 | 2.04% (inactive)
COc1ccc(Cl)cc1NC(=O)CSc1nc(=O)n(CCN(C)C)c2c1CCCC2 | -2.67% (inactive)
CCC(C)C(NC(=O)c1ccccc1)C(=O)Nc1ccc(S(=O)(=O)Nc2cc(C)nc(C)n2)cc1 (stereo not given) | 0.77% (inactive)
Cc1c(NC(=O)C(C)OC(=O)CCC2CCCC2)c(=O)n(-c2ccccc2)n1C (stereo not given) | 0.713% (inactive)
CCOc1ccc(CCNC(=O)Cc2ccc(NC3=NC4CS(=O)(=O)CC4S3)cc2)cc1OCC (stereo not given) | 2.98% (inactive)
CC(=O)Nc1ccc(OS(=O)(=O)c2c(C)cc(C)cc2C)cc1 | -2.07% (inactive)
O=C(COC(=O)c1cc([N+](=O)[O-])ccc1NCCO)NCc1cccs1 | -0.253% (inactive)
COCCN(C(=O)c1ccccc1OC)c1nnc(C)s1 | -1.62% (inactive)
COc1ccc2nc(SC(C)C(=O)NC3(C#N)CCCCC3)[nH]c2c1 (stereo not given) | -1.42% (inactive)
O=C(COC(=O)c1ccc2ncsc2c1)NCc1cccc(Cl)c1 | -0.608% (inactive)
CCn1c(SC(C)C(=O)NC2CCCC2)nc2cc(S(N)(=O)=O)ccc21 (stereo not given) | 4.81% (inactive)
Cc1[nH]c(=O)[nH]c(=O)c1S(=O)(=O)N1CCCc2ccccc21 | -1.05% (inactive)
COc1cccc(NC(=O)N2C3CCCC2CC(NC(C)=O)C3)c1 (stereo not given) | 0.204% (inactive)
CCN1CCN(Cc2ccc(NC(=O)c3cc(NC(=O)c4cncc(-c5cccs5)c4)cc(OC)c3)cc2C(F)(F)F)CC1 | -0.909% (inactive)
COc1ccc(/C=C/C(=O)Nc2ccccc2Cl)cc1S(=O)(=O)N1CCOCC1 | -0.626% (inactive)
Cc1ccc(NC(=O)C(C)S)cc1 (stereo not given) | -2.35% (inactive)
O=C(c1cc([N+](=O)[O-])cc([N+](=O)[O-])c1)N(c1ccccn1)c1ccccn1 | -0.695% (inactive)
Cc1cc(C(=O)NP(=O)(N2CCOCC2)N2CCOCC2)c(C)n1C1CC1 | 2.08% (inactive)

Structure (SMILES) | activity (protection)
Cc1[nH]c2ccccc2c1C(=O)C(C)OC(=O)c1ccccc1NCCO (stereo not given) | -2.54% (inactive)
OCCN(Cc1ccccc1)CC(O)COc1ccc2c(c1)OCO2 (stereo not given) | -0.0373% (inactive)
Cc1ccc(-c2cc(C(=O)NCC3CCCO3)no2)cc1 (stereo not given) | -2.27% (inactive)
O=[N+]([O-])c1ccc(-c2cn3c(n2)SCC3)cc1 | -1.19% (inactive)
COc1ccc(C2=NS(=O)(=O)N(C)C(C(=O)NCc3ccccn3)=C2)cc1 | -1.14% (inactive)
C[C@H](CO)N1C[C@H](C)[C@@H](CN(C)C(=O)Nc2ccccc2)Oc2ccc(NC(=O)Cn3cnnn3)cc2C1=O | -0.0378% (inactive)
O=C(/C=C/c1cccc(Oc2ccccc2)c1)N1CCOCC1 | 0.547% (inactive)
CCN(c1ccccc1)S(=O)(=O)c1ccc(NC(=O)c2ccco2)cc1 | -1.51% (inactive)
CC(/C=C/C1(O)C(C)CC(O)CC1(C)C)OC1OC(CO)C(O)C(O)C1O (stereo not given) | 1.61% (inactive)
COc1ccc(C2=C/C(=C\c3ccccc3OC(C)=O)C(=O)O2)cc1 | -1.93% (inactive)
Cc1cc(SCc2ccc(Cl)cc2)nc(=O)[nH]1 | -2.11% (inactive)
COc1ccc(C2=Nc3ccccc3C2(O)CCN2C(=O)c3ccccc3C2=O)cc1 (stereo not given) | -1.2% (inactive)
Cc1cccc(C(=O)NCC(=O)OCC(=O)NC2CCCCCCC2)c1 | 0.954% (inactive)
CN(CCC#N)C(=S)Nc1ccc(Oc2ccccc2)cc1 | -0.411% (inactive)
COc1ccccc1C(=O)NCc1ccccc1 | -0.863% (inactive)
O=C(CN1CCOC1=O)N1CCCC(Nc2ccc(F)c(F)c2)C1 (stereo not given) | -0.513% (inactive)
CC1CC(=O)Nc2ccccc2N1C(=O)Cn1cnc2ccc(Br)cc2c1=O (stereo not given) | 0.168% (inactive)
Cc1cc(C)n(CCCNC(=O)c2ccc(C)o2)n1 | -1.36% (inactive)
CN(CCCNC(=O)Cn1cccc1C(=O)c1ccccc1)C1CCCCC1 | -2.26% (inactive)
O=C(NCCCn1cccn1)C1CCC(=O)N(Cc2ccccc2F)C1 (stereo not given) | -0.576% (inactive)
